Data: PubChem BioAssay (EPA / NIEHS)
Inconclusive results are not listed. Calls of active or inactive are those of the source. How the source made its calls: active means hit-call score of the fitted dose curve at least 0.9, where 1 is the maximum; inconclusive means response in the unintended direction; inactive means score below 0.9.

Tests used:
[1] = biological target: Cellular tumor antigen p53 (Homo sapiens) (UniProt P04637); assay: TOX21_p53_BLA_p3_ratio: Tox21 HCT-116 p53 Agonism Beta-lactamase Assay, Ratio, Phase 3 (AID 2283596)
Outline: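 Cells were seeded at 4000/well, rested 5 h at 37C, then dosed with DMSO compound solutions (217-fold dilution) for 16 h. CCF4-AM substrate was loaded for 2 h at room temperature, and the 460/530 nm emission ratio was fitted for gain of signal versus DMSO.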

[2] = TOX21_p53_BLA_p4_viability: Viability Assessment in the Tox21 HCT-116 p53 Agonism Beta-lactamase Assay, Phase 4 (AID 2283597);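 further: hits lower the luminescence signal meaning cytotoxicity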
Outline: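 4000 HCT116 cells per well; 5 h attachment; compounds from DMSO, 217-fold dilution; 16 h at 37C. Then CCF4-AM, 2 h RT, followed by CellTiter-Glo, 30 min RT, luminescence. Decrease = cytotoxicity.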

[3] = TOX21_p53_BLA_p5_viability: Viability Assessment in the Tox21 HCT-116 p53 Agonism Beta-lactamase Assay, Phase 5 (AID 2283600)
Outline: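 Decreased CellTiter-Glo luminescence denotes lost viability. Exposure: 16 h at 37C, 5% CO2, with compounds from DMSO stocks diluted 217-fold in wells of 4000 cells.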

[4] = biological target: Cellular tumor antigen p53 (Homo sapiens) (UniProt P04637); assay: TOX21_p53_BLA_p4_ratio: Tox21 HCT-116 p53 Agonism Beta-lactamase Assay, Ratio, Phase 4 (AID 2283601)
Outline: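 HCT-116 p53 beta-lactamase reporter cells (4000/well) preincubated 5 h, then compound (217-fold dilution of DMSO stock) for 16 h at 37C. CCF4-AM substrate added 2 h at room temperature; 460/530 nm emission ratio fitted upward versus DMSO.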

[5] = Tanguay_ZF_120hpf_MORT_legacy: (Legacy) Oregon State University Tanguay Lab 120 Hour Post-fertilization zebrafish Assay for Mortality (AID 2283633)
Outline: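 Dechorionated Tropical 5D wild-type zebrafish embryos, one per well from 6 hpf, static exposure in 0.64% DMSO at 28C until 120 hpf. Mortality scored as binary by brightfield microscopy at 24 and 120 hpf.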

[6] = Tanguay_ZF_120hpf_EYE_legacy: (Legacy) Oregon State University Tanguay Lab 120 Hour Post-fertilization zebrafish Assay for Eye Malformation (AID 2283636);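 further: binary presence or absence of eye malformation scored by brightfield in 120 hpf larvae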
Outline: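 5D wild-type embryos, pronase-dechorionated at 4 hpf; static exposure 6–120 hpf, 28C, dark; DMSO 0.64% final; 5uM trimethyltin chloride positive control. Binary eye-defect scoring at 120 hpf; dead embryos not scored.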

[7] = Tanguay_ZF_120hpf_SNOU_legacy: (Legacy) Oregon State University Tanguay Lab 120 Hour Post-fertilization zebrafish Assay for Snout Malformation (AID 2283637)
Outline: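 Binary brightfield scoring of snout malformation at 120 hpf. Dechorionated 5D wild-type embryos, one per well, static exposure from 6 hpf at 28C, sealed and dark; final DMSO 0.64% (vol/vol), DMSO as baseline; 5uM trimethyltin chloride positive control.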

[8] = Tanguay_ZF_120hpf_JAW_legacy: (Legacy) Oregon State University Tanguay Lab 120 Hour Post-fertilization zebrafish Assay for Jaw Malformation (AID 2283638)
Outline: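 Dechorionated Tropical 5D wild-type zebrafish embryos, one per well, exposed statically from 6 hpf to 120 hpf at 28C in 0.64% DMSO. Jaw malformation was scored by brightfield microscopy as present or absent. It was not scored in dead embryos.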

[9] = Tanguay_ZF_120hpf_OTIC_legacy: (Legacy) Oregon State University Tanguay Lab 120 Hour Post-fertilization zebrafish Assay for Otic Vesicle Malformation (AID 2283639)
Outline: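 Binary scoring of otic vesicle defects at 120 hpf in zebrafish (Tropical 5D) held under static exposure at 28C, sealed and shaded, with final DMSO 0.64%. Embryos dying by 24 or 120 hpf excluded; fitted positively against DMSO.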

[10] = Tanguay_ZF_120hpf_SOMI_legacy: (Legacy) Oregon State University Tanguay Lab 120 Hour Post-fertilization zebrafish Assay for Somite Malformation (AID 2283647)
Outline: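 Dechorionated Tropical 5D wild-type zebrafish embryos, one per well from 6 hpf, statically exposed at 28C to 120 hpf in 0.64% DMSO; somite malformation scored present/absent by brightfield; trimethyltin 5 uM positive control; dead embryos not scored.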

[11] = Tanguay_ZF_120hpf_PIG_legacy: (Legacy) Oregon State University Tanguay Lab 120 Hour Post-fertilization zebrafish Assay for Pigmentation Malformation (AID 2283650)
Outline: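 Brightfield scoring of pigmentation malformation at 120 hpf, recorded as binary present/absent per larva. Exposure: dechorionated 5D wild-type embryos, one per well, static from 6 hpf at 28C, final DMSO 0.64% (vol/vol). Dead embryos not scored.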

[12] = Tanguay_ZF_120hpf_CIRC_legacy: (Legacy) Oregon State University Tanguay Lab 120 Hour Post-fertilization zebrafish Assay for Circulatory Malformation (AID 2283651)
Outline: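 Binary circulatory malformation call at 120 hpf by brightfield imaging of zebrafish larvae; chorion removed at 4 hpf, static exposure from 6 hpf in sealed dark plates at 28C, final DMSO 0.64%; non-mortality endpoints skipped if embryo died.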

[13] = biological target: Cellular tumor antigen p53 (Homo sapiens) (UniProt P04637); assay: TOX21_p53_BLA_p5_ratio: Tox21 HCT-116 p53 Agonism Beta-lactamase Assay, Ratio, Phase 5 (AID 2283599)
Outline: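 HCT-116 p53-bla cells (4000/well) plated 5 h, dosed with compound (217-fold DMSO dilution) for 16 h at 37 C; CCF4-AM substrate 2 h at room temperature. Activity is the 460/530 nm emission ratio (405 nm excitation), fitted in gain-of-signal direction versus DMSO.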

[14] = Tanguay_ZF_120hpf_YSE_legacy: (Legacy) Oregon State University Tanguay Lab 120 Hour Post-fertilization zebrafish Assay for Yolk Sac Edema (AID 2283634)
Outline: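 Dechorionated Tropical 5D wild-type zebrafish embryos were exposed statically, one per well, from 6 to 120 hpf at 28C in 0.64% DMSO. Yolk sac edema was scored present/absent by brightfield at 120 hpf, and dead embryos were excluded.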

[15] = Tanguay_ZF_120hpf_PE_legacy: (Legacy) Oregon State University Tanguay Lab 120 Hour Post-fertilization zebrafish Assay for Pericardial Edema (AID 2283640)
Outline: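 Tropical 5D wild-type zebrafish embryos were statically exposed until 120 hpf at 28C, with 0.64% DMSO final. Pericardial edema was scored by brightfield as present or absent; endpoints were not scored in dead embryos.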

[16] = Tanguay_ZF_120hpf_AXIS_legacy: (Legacy) Oregon State University Tanguay Lab 120 Hour Post-fertilization zebrafish Assay for Body Axis Malformation (AID 2283635)
Outline: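 Dechorionated wild-type Tropical 5D zebrafish embryos, one per well, statically exposed from 6 hpf to 120 hpf at 28C in 0.64% DMSO final. Body axis malformation scored present/absent by brightfield microscopy at 120 hpf; dead embryos excluded.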

[17] = Tanguay_ZF_120hpf_PFIN_legacy: (Legacy) Oregon State University Tanguay Lab 120 Hour Post-fertilization zebrafish Assay for Pectoral Fin Malformation (AID 2283648);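 further: each larva judged yes or no for fin defect by brightfield with dead larvae skipped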
Outline: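 Binary pectoral fin malformation call at 120 hpf by brightfield microscopy; 5D wild-type zebrafish, chorion removed at 4 hpf, one embryo per well from 6 hpf, static exposure at 28C; DMSO (0.64% final) as baseline.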

[18] = Tanguay_ZF_120hpf_CFIN_legacy: (Legacy) Oregon State University Tanguay Lab 120 Hour Post-fertilization zebrafish Assay for Caudal Fin Malformation (AID 2283649)
Outline: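 Dechorionated Tropical 5D wild-type embryos, one per well from 6 hpf, static exposure to 120 hpf at 28C in 0.64% DMSO. Caudal fin malformation scored by brightfield as present/absent; not scored in dead embryos.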

Measured: outcome

Chain of Cellular tumor antigen p53 (Homo sapiens) (P04637 whole entry, looked up): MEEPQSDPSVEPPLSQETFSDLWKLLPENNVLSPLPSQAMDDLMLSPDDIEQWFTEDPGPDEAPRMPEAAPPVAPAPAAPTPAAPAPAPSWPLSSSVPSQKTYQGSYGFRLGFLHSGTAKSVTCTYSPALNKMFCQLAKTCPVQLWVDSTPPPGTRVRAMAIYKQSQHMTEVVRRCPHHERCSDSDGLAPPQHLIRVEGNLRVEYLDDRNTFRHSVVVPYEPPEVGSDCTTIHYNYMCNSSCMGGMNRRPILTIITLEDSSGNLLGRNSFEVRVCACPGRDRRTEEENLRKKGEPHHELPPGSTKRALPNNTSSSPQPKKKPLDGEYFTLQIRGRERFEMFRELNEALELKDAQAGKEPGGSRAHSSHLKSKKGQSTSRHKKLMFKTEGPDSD

C1CC2OC2CC1C1CO1 (stereo unspecified)
not listed: [13] | [14] | [15] | [16] | [17] | [18]
inactive: all other assays above

ClC1=C(Cl)[C@]2(Cl)[C@@H]3[C@@H]4C[C@@H]([C@H]5O[C@@H]45)[C@@H]3[C@@]1(Cl)C2(Cl)Cl
not listed: [8] | [11] | [12] | [16] | [17] | [18]
inactive: all other assays above

O=S(=O)(O)C(F)(F)C(F)(F)C(F)(F)C(F)(F)F
not listed: [9] | [10] | [12] | [14] | [15] | [17] | [18]
inactive: all other assays above

c1ccc(-c2ccccc2)cc1
not listed: [2] | [7] | [12] | [18]
inactive: all other assays above

Cc1ccccc1O
not listed: [3] | [16] | [17]
inactive: all other assays above

Cc1cc(O)ccc1Cl
not listed: [10] | [14] | [17]
inactive: all other assays above

Cc1cccc(C)c1N
not listed: [3] | [8] | [9] | [10] | [17] | [18]
inactive: all other assays above

CCCCCCCCOC(=O)c1ccccc1C(=O)OCCCCCCCC
not listed: [2] | [17] | [18]
inactive: all other assays above
